# Compound activity from PubChem.
# An excerpt weighted towards active compounds, which were near 13% of everything screened.
# CHOP inhibitor = blocks CHOP induction under ER stress; inhibition, % at 10 µM; CHO-K1 CHOP-promoter luciferase, tunicamycin-induced, 15-18 h; 220,000 tested, 3.8% active; AID 2732;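 active = compounds that reduced the stress-induced luciferase reporter signal by more than about 70% of percent inhibition, limit read from the data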
# Lmaj promast = reduces viability of Leishmania major promastigotes; resazurin fluorescence viability; inhibition, % at 10 µM; 200,000 tested, 9% active; AID 1063; in the data active = inhibition above about 50%;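 also: promastigotes grown with compound for 44 hours at 28 °C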
# RAM inhibit = blocks the yeast RAM network; S. cerevisiae dse1pr::URA3 reporter, 5-FOA growth OD615, 2 d; analog-sensitive cbk1-as2 kinase mutant strain; inhibition, % at 50 µM; 190,000 tested, 1.8% active; AID 868;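 active = inhibition above a set limit, 3 SD over mean compound inhibition, cut at about 8.4% in these data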;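 also: inhibition rescues growth on 5-FOA so higher OD means more RAM inhibition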
# WT yeast gro inh = growth inhibition of WT yeast, mitochondrial fusion screen; mitochondrial fusion phenotypic screen, WT strain; inhibition, % at 10 µM; 190,000 tested, 2.1% active; in the data active = inhibition above about 58%; tested in S. cerevisiae
# Numbers stand for hits; - = inactive; . = no result shown.
SMILES,CHOP inhibitor,Lmaj promast,RAM inhibit,WT yeast gro inh
Cc1ccc(C2CC(c3cccs3)=NN2C(=O)c2ccc(Br)o2)cc1 (configuration not stated),-,-,-,64
Cc1ccc(-c2nn3c(C)nnc3c3ccccc23)cc1S(=O)(=O)NC(C)c1ccccc1 (configuration not stated),-,99,-,-
CCOc1cc(/C=N/NC(=O)CSc2nncn2C)ccc1OCc1cccc(C)c1,-,-,-,-
O=C(/C=C/c1ccc2c(c1)OCCO2)c1ccccc1,-,.,.,.
O=C(CCc1nnc(C2CCCCC2)o1)N1CCC(Oc2cccnc2)CC1,-,-,-,-
C=CCn1c(C)cc(C(=O)COC(=O)/C=C/c2ccc(OC)cc2)c1C,-,-,-,-
CCOc1ccc(S(=O)(=O)N(CC(=O)N/N=C/c2ccc(-c3ccc([N+](=O)[O-])cc3)o2)c2ccccc2)cc1,-,-,-,-
COc1cc(N2C(=O)c3ccccc3C2=O)c(Cl)cc1C(=O)OCC(=O)N(C)C,-,-,-,-
O=C1c2ccccc2C(=O)C12OC(c1ccccc1)C1(C(=O)c3ccccc3C1=O)C2c1ccc([N+](=O)[O-])cc1 (configuration not stated),-,-,-,-
COc1ccc(C(=O)C[n+]2ccc3c(c2)nc(-c2ccccc2)n3C)cc1,-,68,-,-
CCOC(=O)C(Sc1cc(-c2ccccc2)nc2ncnn12)C(C)=O (configuration not stated),-,.,.,.
O=S(=O)(c1ccc2nc(-c3ccccc3)[nH]c2c1)N1CCN(c2ccc(Cl)cc2)CC1,105,-,-,-
CCn1cc(CN2N=C(C)CC2c2ccccc2)c(C)n1 (configuration not stated),-,-,-,-
O=C(Cc1ccc([N+](=O)[O-])cc1)c1ccc(O)cc1O,-,.,.,.
Nc1nc(-c2cc3ccccc3o2)cs1,-,.,.,.
CCNc1ccc(Br)cc(C(=O)/C=C/c2ccc(Cl)cc2)c1=O,-,84,-,-
Cc1c(Cl)cccc1NC(=S)NCCc1ccccn1,-,.,.,.
O=c1cc(/C=C/c2ccccc2)oc2c1ccc1ccccc12,-,-,-,80.5
COc1ccc(C(=O)O/N=C(\N)c2ccncc2)cc1OC,-,-,-,-
N#Cc1ccc(COC(=O)c2ccccn2)cc1,-,-,-,-
CCCNS(=O)(=O)c1ccc(OCC(=O)Nc2ccc3c(c2)OCO3)cc1,-,-,-,-
COC(C[C@H]1O[C@H]1[C@@H](O)[C@@H](C)OCc1ccccc1)OC,-,.,.,.
CCCCNS(=O)(=O)c1ccc(NC(=O)c2c(-c3ccccc3Cl)noc2C)cc1,-,-,-,-
O=C(Cn1nnc(-c2ccc(CN3CCOCC3)cc2)n1)N(c1ccccc1)c1ccccc1,-,70,-,-
CC1(C)CSC(=NCCc2ccccc2)N1C(=O)c1ccc(C#N)cc1,-,92,-,-
SMILES,CHOP inhibitor,Lmaj promast,RAM inhibit,WT yeast gro inh
Clc1cccc(-c2nc(NCCCN3CCOCC3)c3ccccc3n2)c1,-,80.4,-,-
CC(C)CC(=O)Nc1cccc2c1C(=O)N(c1ccccc1)C2=O,-,-,-,-
Oc1cccc(/C=N/NC(=S)Nc2cccnc2)c1O,-,99,-,-
CCOc1ccc2c(c1)-c1c(ssc1=S)C(C)(C)N2C(=O)CSC1=NCCS1,-,96,-,-
Cc1ccc(C(C(=O)NC2CCCCC2)N(CC2CCCO2)C(=O)CNC(=O)c2cccs2)cc1 (configuration not stated),-,-,8.9,-
COc1cc(/C=C2\C(=O)NN(c3ccccc3)C2=O)cc([N+](=O)[O-])c1O,-,-,-,-
COc1cnc(-c2ccccc2)nc1Oc1ccc(Cl)cc1C,-,-,-,-
CC(C)n1cnnc1SCC(=O)Nc1cccc(S(=O)(=O)N(C)c2ccccc2)c1,-,.,.,.
COc1ccc(COc2cc(-c3cccc(OC)c3)nc3ccc(NC(=O)C(C)C)cc23)cc1,-,100,-,-
CC(=O)Nc1ccc(CN2CCN(CCc3ccccc3)C(CCO)C2)cc1 (configuration not stated),-,-,-,-
CN(C1=C(NC(=O)c2ccccc2)C(=O)c2ccccc2C1=O)C1CCS(=O)(=O)C1 (configuration not stated),107,99,-,-
COc1cccc(Oc2cncnc2-c2ccc(OC)cc2O)c1,-,93.2,-,-
CCN(CC)S(=O)(=O)c1cc(-c2nn(C)c(=O)c3ccccc23)ccc1C,-,87,-,-
O=C(OCC#CCSc1nnc(-c2ccc(Br)cc2)o1)c1ccco1,-,-,10,-
Cc1ccc2[nH]c3c(c2c1)CN(C(=O)CN1CCN(C(=O)c2ccco2)CC1)CC3,-,.,.,.
O=C(CN1C(=O)C2CCCCC2C1=O)Nc1nc(-c2ccccn2)cs1 (configuration not stated),-,-,-,-
CNc1nc(-c2ccccc2)cc(C)c1S(C)(=O)=O,-,-,-,-
FC(F)(F)c1nnc(-c2ccccc2)nc1N1CCCC1,-,-,-,-
COc1ccc(OCC(O)CN2CCN(c3ccc(Cl)cc3)CC2)cc1 (configuration not stated),-,.,.,.
Cc1ccc(Cn2c(SCC(=O)N/N=C/c3ccc(C)o3)nc3ccccc32)cc1,-,-,-,-
CCn1c(SCC(N)=O)nc2cc(S(=O)(=O)N3CCOCC3)ccc21,-,-,-,-
Cc1ccc(NC(=O)CSc2nnc(-c3ccco3)c(-c3ccco3)n2)cc1,-,96,-,-
CCC(=O)NC(c1cccc([N+](=O)[O-])c1)c1c(O)ccc2ccccc12 (configuration not stated),-,-,-,-
CC(=O)c1cn(-c2ccc(Cl)cc2)c(=O)n(Cc2ccc(Br)cc2)c1=O,-,-,-,-
COc1cc(NC(=O)c2cccc(Cl)c2)c(OC)cc1NC(=O)CN1CCOCC1,-,85,-,-
SMILES,CHOP inhibitor,Lmaj promast,RAM inhibit,WT yeast gro inh
CCC(C)(C)n1nnnc1C(c1ccc(C)cc1)N1CCN(Cc2ccc3c(c2)OCO3)CC1 (configuration not stated),-,81,-,-
Cc1ccc(-c2cc(C(F)(F)F)n3nc(C(=O)Nc4c(C)n(C)n(-c5ccccc5)c4=O)cc3n2)cc1,-,-,-,-
COc1cc(C(=O)NCC(c2cccnc2)N2CCN(c3ccccc3)CC2)cc(OC)c1OC (configuration not stated),-,67,-,-
CC(=O)NCCc1nc2ccccc2n1Cc1cccc(C)c1,-,.,.,.
O=C(CSc1nnc(-c2ccccc2)o1)c1ccc2c(c1)OCCO2,-,-,8.4,-
CC(C)(C)[C@@H]1C=C(C(=O)N2CCN(Cc3ccc4c(c3)OCO4)CC2)O[C@H](OCc2ccc(CO)cc2)C1,-,-,-,94
COc1ccc(Cl)cc1NC(=O)NC(C)C,-,95,-,-
CC1=CC(=O)C=C(C)C1=NOc1ccc([N+](=O)[O-])cc1,-,59.6,-,-
N#Cc1c(-c2ccc(Cl)cc2)c2c([nH]c1=O)-c1ccccc1OC2,-,.,.,.
O=C(CN1CCN(C(=O)c2ccco2)CC1)Nc1cccc([N+](=O)[O-])c1,-,-,-,-
CCNc1nc(CN2CCCCC2)nc2scc(-c3ccccc3)c12,-,-,-,-
CCOC(=O)CSc1nc(C)c(C(C)=O)cc1C(N)=O,-,-,-,-
Cc1ccc(Nc2nc(C)c(CCC(C)C)c(=O)[nH]2)cc1,78,-,-,-
CN1CCN(C2=C(Cl)C(=O)N(c3cccc(Cl)c3)C2=O)CC1,-,-,-,-
COc1cc(/C=N/NC(=O)c2ccc(O)cc2)ccc1Oc1ccc([N+](=O)[O-])cn1,-,-,-,-
COc1ccc(C2CC(c3ccc4ccccc4c3)=NN2C(=O)COC(=O)C2CCC(=O)N2)cc1 (configuration not stated),-,-,-,-
